Screening results deposited in PubChem by The Scripps Research Institute Molecular Screening Center.
Only some compounds are listed: those with a hit (about 3.5% of all), similar ones and a draw of the others.
GPR151 ag – human GPR151 activation. Q8TDV0. PathHunter beta-arrestin GPR151 cells, luminescence. activation, % at 11.2 µM. actives 1% (n = 650,000). AID 1508602; in the data active = activation above about 4.9%;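 note: 0% = median of compound wells and 100% = cells with positive control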
Target sequence (Q8TDV0 whole entry, looked up): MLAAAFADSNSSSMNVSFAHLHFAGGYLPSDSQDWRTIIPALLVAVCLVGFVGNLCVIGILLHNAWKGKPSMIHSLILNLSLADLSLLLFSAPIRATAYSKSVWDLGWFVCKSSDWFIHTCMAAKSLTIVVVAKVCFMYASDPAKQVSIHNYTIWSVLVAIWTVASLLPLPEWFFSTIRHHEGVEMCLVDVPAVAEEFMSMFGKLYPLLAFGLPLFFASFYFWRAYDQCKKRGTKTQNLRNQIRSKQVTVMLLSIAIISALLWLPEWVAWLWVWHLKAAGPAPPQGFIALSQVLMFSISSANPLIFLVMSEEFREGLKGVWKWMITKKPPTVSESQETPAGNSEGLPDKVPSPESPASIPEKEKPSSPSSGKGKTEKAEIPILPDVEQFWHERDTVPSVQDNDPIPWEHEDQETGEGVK
TEAD-YAP block – TEAD-YAP interaction inhibition; HEK-TIYL cells, TEAD-Gal4/YAP UAS-luciferase luminescence; inhibition, % at 9.12 µM; actives 1.4% (n = 640,000); in the data active = inhibition above about 32%;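 note: 0% = median of test compound wells and 100% = reference inhibitor wells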
FBW7 activator – activators of human E3 ligase FBW7 | Q969H0 | AlphaScreen FBW7–phospho-cyclin E peptide binding, activator screen | normalized activity (activation), % at 26.1 µM | actives 0.13% (n = 650,000) | AID 1259310; in the data active = normalized activity above about 1.9%;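 note: purified mutant Fbw7 with reduced substrate affinity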
MITF primary – blocks human microphthalmia-associated transcription factor. AlphaScreen MITF homodimerization, bead proximity signal. inhibition, % at 2.6 µM. actives 0.91% (n = 650,000). AID 1259374; in the data active = inhibition above about 50%;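 note: 0% = vehicle wells with protein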
GPR151 confirm – human GPR151 activation, confirmation screen; shares compounds with GPR151 ag; GPR151 PathHunter beta-arrestin cells, luminescence, 90 min; % of EA-reagent control over plate median; activation, % at 11.2 µM; 6,700 tested, under 10 active; AID 1508609;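 active = mean percent activation across replicates above the confirmation screen cutoff of 4.91%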
GPR119 ag – counter-screen for GPR151 activators: effect on human GPR119; activation, % at 11.2 µM; shares compounds with GPR151 ag; AID 1508611; GPR119 PathHunter beta-arrestin cells, luminescence, 90 min; 0 = compound-well median, 100 = enzyme-acceptor control; actives 0.3% (n = 6,700);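 active = mean percent activation in the counterscreen above 29.09%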;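 note: counterscreen on off-target GPR119 to flag nonselective hits from the GPR151 activator screen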
Starred values were filed as active, the others as inactive; . = no result given.

SMILES	GPR151 ag	TEAD-YAP block	FBW7 activator	MITF primary	GPR151 confirm	GPR119 ag
CCCNc1cc(Nc2ccncn2)nc(N)n1	18*	-4	0	2	0	3
COc1cccc(CNC(=O)c2cc3ccc(-c4ccncc4)nc3[nH]2)c1	5.2*	-14	0	4	0	2
COC(=O)c1c(NC(=O)c2ccco2)sc(C(=O)Nc2cccc(C)c2)c1C	6.4*	4	0	10	0	1
COc1ccccc1-n1c(-c2ccc(NS(C)(=O)=O)cc2)n[nH]c1=S	6.5*	-9	0	2	-1	-6
CC(C)c1ccc(C2C(C#N)=C(SCC(N)=O)NC3=C2C(=O)CCC3)cc1 (stereo not drawn)	0	4	0	2	.	.
COc1ccc(Cc2nnc(N/N=C/c3cccs3)[nH]c2=O)cc1OC	-1	4	-1	-9	.	.
O=S1(=O)N=C(CC2CCCCC2)Nc2ccccc21	0	6	0	-2	.	.
O=C(Nc1ccc2c(c1)CN(Cc1cnc(-c3ccccc3)s1)CC2)C1CCCO1 (stereo not drawn)	5.2*	3	0	-13	0	2
Cn1nc(C(=O)NCc2ccc(F)cc2)c2c1-c1ccccc1OC2	12*	-10	0	-6	1	-1
Cc1cc(C)n(-c2cc(NCCNC(=O)C(C)(C)Oc3ccc(Cl)cc3)nc(C)n2)n1	8.6*	10	0	-18	1	0
Cc1ccc(C(C)CCN2CCC3(CCC(CNC(=O)C(C)C)O3)CC2)o1 (stereo not drawn)	7.8*	-12	0	-4	0	0
CCOc1cc(-c2nnc(SCC(=O)NCc3ccc(C)cc3)nc2-c2ccc(OC)c(OCC)c2)ccc1OC	0	11	0	-6	.	.
CCCCCC(O)CCC(=O)NNC(=S)Nc1ccccc1 (stereo not drawn)	1	2	0	7	.	.
CCN(CC)S(=O)(=O)c1ccc(S(=O)(=O)c2ccc(S(=O)(=O)N(CC)CC)cc2)cc1	5.9*	5	0	-2	-1	-1
COCCCNC(=O)C1CCC(Cn2c(=O)c3sccc3n(Cc3cccc(C)c3)c2=O)CC1 (stereo not drawn)	5.3*	-5	0	5	0	-10
O=C(CN(CCc1ccccc1)S(=O)(=O)c1cc(Cl)ccc1Cl)N1CCCC1	18*	-3	0	21	0	-13
CC(CCc1ccccc1)NC(=O)CC1COc2ccccc2O1 (stereo not drawn)	0	-4	0	-35	.	.
Cc1ccc(C(=O)c2oc3cc(NC(=O)c4ccncc4)ccc3c2C)cc1	-2	3	0	3	.	.
Cn1ncc2c(NCCc3ccc(Cl)cc3Cl)ncnc21	5.0*	28	0	1	3	35*
NS(=O)(=O)c1ccc(NC(=S)NC(=O)C(c2ccccc2)c2ccccc2)cc1	5.4*	-5	0	2	0	-6
CC(C)(C)NC(=O)C(c1ccccn1)N(C(=O)c1csnn1)c1ccccc1Cl (stereo not drawn)	-1	12	1	12	.	.
O=C(c1ccccc1F)N1CCN(Cc2ccccc2Cl)CC1	-1	-9	0	48	.	.
FC(F)(F)c1nnc2c3ccccc3c(NC3CC3)nn12	7.3*	1	0	6	0	8
CCCCCOC(=O)C1=C(C)NC2=C(C(=O)CC(C)(C)C2)C1c1ccc(Cl)c(Cl)c1 (stereo not drawn)	0	-5	0	12	.	.
CC(C)N(CCNc1ncnc2nc(Nc3nccc4ccccc34)[nH]c12)C(C)C	6.1*	-3	0	9	0	-5
SMILES	GPR151 ag	TEAD-YAP block	FBW7 activator	MITF primary	GPR151 confirm	GPR119 ag
O=C(COc1ccc([N+](=O)[O-])cc1)NCc1ccccn1	0	-4	0	-5	.	.
COc1ccccc1OCC(=O)NCc1ccc(C)cc1	5.4*	-12	1	-3	0	4
COC(=O)c1c(NC(=O)/C=C\C(=O)O)sc(C)c1C	14*	-1	0	21	-1	3
COc1ccc(S(=O)(=O)Nc2ccc3c(c2)n(C)c(=O)n3C)cc1	1	11	0	-3	.	.
CC(C)N(C)Cc1nnnn1CC(=O)NCC(c1ccccc1)c1ccccc1	-1	7	0	-1	.	.
Clc1cc2c(cc1-c1nc(-c3ccccc3)c(-c3ccccc3)[nH]1)OCO2	6.6*	-1	0	47	2	20
O=C(O)c1ccc(NS(=O)(=O)c2cc(C(=O)O)ccc2Br)cc1	5.6*	-2	0	-8	0	-4
CSc1ccccc1NC(=O)N1CCCC(N(C)CCc2ccccn2)C1 (stereo not drawn)	5.2*	-4	0	-3	-1	-14
OC(COCc1ccccc1F)CN1CCN(c2ccccc2)CC1 (stereo not drawn)	1	-1	0	4	.	.
C/C(=N/NC(N)=S)c1ccccc1[N+](=O)[O-]	5.6*	6	0	-2	-1	-8
CCC(Sc1nc(-c2ccccc2)c(C#N)c(=O)[nH]1)C(=O)Nc1cc(C)on1 (stereo not drawn)	0	-7	0	11	.	.
O=C(O)CCCCCn1c(SCC(=O)c2ccccc2)nc2ccsc2c1=O	6.5*	0	0	23	0	8
CC(=O)c1ccc(NC(=O)CN2CCN(Cc3nc4ccccc4n3C)CC2)cc1	6.3*	-3	0	1	0	-3
COCCN1CCCc2ccc(NS(=O)(=O)c3cc(C)ccc3C)cc21	5.2*	15	0	-1	0	3
CC(C)(C)c1ccc(C(=O)N/N=C/c2ccc(O)c([N+](=O)[O-])c2)cc1	5.1*	-32	0	-3	0	0
O=C(NCc1cccnc1)c1nn2c(C(F)(F)F)cc(-c3ccccc3)nc2c1Br	0	-3	0	-6	.	.
COc1ccc(CCNC(=O)c2cccc(N3CCCC3CO)n2)cc1 (stereo not drawn)	8.7*	46*	0	3	0	-7
COc1ccc(-n2nc3c(c2NC(=O)c2cccc(OC)c2)CSC3)cc1	6.1*	12	0	0	0	6
CCC(C)NC(=O)CCc1c(C)nc2cc(-c3cccc(F)c3)nn2c1C (stereo not drawn)	1	6	0	6	.	.
O=[N+]([O-])c1ccc(CSc2nnc(Cc3ccccc3)o2)cc1	0	11	0	14	.	.
Cc1ccc2nc(N3CCN(c4ccccn4)CC3)c3nnnn3c2c1	-1	0	0	-11	.	.
O=C(NC1=Nc2cccc3cccc1c23)c1ccc([N+](=O)[O-])cc1	5.5*	2	0	7	0	-12
